Reference: the OligoGym collection

What follows are sequences tested against CIAPIN1 (assay: pooled miR-30 sensor sort-seq; sequence = guide strand). Details: shRNA.

| Sequence | sensor-assay potency score (higher = more potent) |
| --- | --- |
| TAACGCTTGAAGCTTATCCACC | -1.25 |
| TTAACATAAATGACAACAGGAC | -0.72 |
| TCTCAGAGTGAACAAATCCAGA | -1.26 |
| TTGTGAGCCACTTGACTCGTGT | -0.0962 |
| TTCTTCAGGACACACTCCCTTC | -0.89 |
| TTGTTATCTACAGCTGTCTCTA | -0.353 |
| TTAGATGCTGTCTTCACTTTGC | -0.0905 |
| TAAGCTGCCTAGAAGAACCCAC | 0.616 |
| TTGACTTCTCTTTTTCCAGTTC | -0.361 |
| TGGTCTTTTGATACACAGCAGC | -1.52 |
| TGTGATCTGAACAAACAGCAGG | -0.776 |
| TGGAGTAAACTAACAACTCTGA | -0.493 |

The sequences below were run against CIR1 in the same assay as above. Details: shRNA.

| Sequence | sensor-assay potency score (higher = more potent) |
| --- | --- |
| TTGTTCTTTAAGATATTGCTGC | -0.164 |
| TTCTTTAAGATATTGCTGCATC | -0.396 |
| TTTATTGTTACTCTCACTCTCA | 0.426 |
| TTCTTCATGAAGCTTTCTCTTC | -0.59 |
| TAGACTTGTCCTTCTCTTCAGA | -0.159 |
| TTTCGTTTCAGTGCAAACCCAC | -0.179 |
| TCTCTTCTTAGACTTGTCCTTC | -0.0367 |
| TTCTCTTCTTAGACTTGTCCTT | -0.317 |
| TTTGTGTTTACTTCTGCTCTTC | 0.203 |
| TTTTCTTCTCCAGTCGATCTAA | -0.412 |
| TACTGCTTTCTGAAGTCTCAGT | -0.586 |
| TATCATATGATATTTTCTGTTC | -0.717 |

Each sequence was assayed against CIRBP in the same assay as above. Details: shRNA.

| Sequence | sensor-assay potency score (higher = more potent) |
| --- | --- |
| TCAGAGATCTGTCCGTACTTTG | -1.1 |
| TATAGTAGTCTCTGGAGCCTCC | -0.259 |
| TGAGAAGACCTGCTCCAGCGAC | -1.23 |
| TGTCTTTCACAACCACCACTTC | -0.854 |
| TGTCGTAACTGTCTCTGTAGGA | 0.291 |
| TACTTTGAGAAGACCTGCTCCA | 0.53 |
| TAACTGTCTCTGTAGGACCCGC | -0.935 |
| ACTGTCGTAACTGTCTCTGTAG | -0.226 |
| TTCAGAGATCTGTCCGTACTTT | 0.15 |
| TCCGTACTTTGAGAAGACCTGC | -0.634 |
| TCTTTCACAACCACCACTTCAG | -0.118 |
| TGTCTGACGACTTGCCTGCCTG | -1.09 |
| TTGGTGTCAAAACTCAGCCCTC | -0.687 |
| ATCCTTAGCGTCGTCAATGTTC | -1.29 |
| TAGCGTCGTCAATGTTCTCAAA | -1.03 |
| TTTCACAACCACCACTTCAGAG | -0.729 |
